Screening results as filed in PubChem.
IL-1B inflam inh = blocks inflammasome-driven IL-1 beta release. 360,000 tested, 4.7% active. activity change, % at 57.5 µM. THP-1 LPS/ATP IL-1B secretion, AlphaLISA, 16 h; active compounds read low; in the data active means activity change below about -50%; inconclusive means mostly about -30% to -49%
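Secreted IL-1B measured by AlphaLISA bead assay after 16 h compound exposure of THP-1 cells; compounds (final up to 57.5 uM) added 1 h before LPS (250 ng/mL) and ATP (1.25 mM) stimulation; lower signal means less secretion.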
TDP1 block = blocks human tyrosyl-DNA phosphodiesterase 1; Q9NUW8; recombinant TDP1, AlphaScreen DNA substrate cleavage; Potency, µM (series often up to 130 µM), without a hit: at the highest dose activity change, negative = inhibition, actives largely listed as inhibitors; 350,000 tested, 0.28% active; AID 485290; further: potency means the concentration at half of the fitted maximal effect; nearly all actives have a fitted effect of over 40% in size
Target sequence (Q9NUW8 whole entry, looked up): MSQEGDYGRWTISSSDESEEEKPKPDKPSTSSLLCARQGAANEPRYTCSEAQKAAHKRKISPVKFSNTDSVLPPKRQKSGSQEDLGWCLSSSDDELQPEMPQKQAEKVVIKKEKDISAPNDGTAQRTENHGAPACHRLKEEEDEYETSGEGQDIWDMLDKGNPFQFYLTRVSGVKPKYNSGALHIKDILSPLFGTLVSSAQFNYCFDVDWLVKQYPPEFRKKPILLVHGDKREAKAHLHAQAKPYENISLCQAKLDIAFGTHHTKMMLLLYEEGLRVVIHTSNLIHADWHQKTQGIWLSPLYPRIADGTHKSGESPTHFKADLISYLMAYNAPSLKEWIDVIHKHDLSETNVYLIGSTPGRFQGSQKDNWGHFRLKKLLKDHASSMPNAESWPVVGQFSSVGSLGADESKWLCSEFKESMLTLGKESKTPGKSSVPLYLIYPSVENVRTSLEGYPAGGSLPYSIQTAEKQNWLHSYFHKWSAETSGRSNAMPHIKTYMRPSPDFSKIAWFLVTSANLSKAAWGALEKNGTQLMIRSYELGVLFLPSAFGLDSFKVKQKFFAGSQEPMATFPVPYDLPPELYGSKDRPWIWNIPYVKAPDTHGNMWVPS
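Enzyme-compound mixtures sat 15 min at room temperature, followed by a 5 min reaction with 15 nM final substrate and 10 min with AlphaScreen beads. Recombinant human Tdp1 was used at 1 nM final.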
TDP1 cell noCPT = qHTS for Inhibitors of human tyrosyl-DNA phosphodiesterase 1 (TDP1): qHTS in cells in absence of CPT | DT40 Tdp1-/- hTDP1 cells, no CPT, ATP luminescence, 48 h | Potency, µM (series often up to 46.2 µM), for the others: at the highest dose activity change, negative = growth inhibition, hits mostly inhibitors | 420,000 tested, 15% active; further: potency means the concentration at half of the fitted maximal effect; nearly all actives have a fitted effect of over 55% in size
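Growth kinetics read by CellTiter-Glo luminescence after ≥48 hr at 37 °C. Cells: DT40 Tdp1-/- stably carrying human TDP1, 400 per well, compound exposure in the absence of CPT (DMSO vehicle).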
Giardia killer = kills Giardia lamblia; Giardia lamblia trophozoite viability; activity change, % at 7.66 µM, hits read low; 340,000 tested, 0.15% active; in the data active means activity change below about -80%; inconclusive means between about -30% and that limit;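 further: parasites exposed to compound for two days anaerobically before the ATP read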
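Luminescence from cellular ATP indicates surviving trophozoites (100 cells/well) following 48 hrs anaerobic compound treatment at 37 deg C; signal develops 15-30 min at room temperature.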
DT40 TDP1 CPT = growth inhibition of DT40 Tdp1-/-;hTDP1 cells with camptothecin (screen for TDP1 inhibitors) | chicken DT40 Tdp1-/-;hTDP1 cells + 20 nM CPT, ATP luminescence, 48 h | Potency, µM (series often up to 46.2 µM), without a hit: at the top dose activity change, negative = growth inhibition, actives largely listed as inhibitors | 420,000 tested, 12% active; further: potency means the concentration at half of the fitted maximal effect; nearly all actives have a fitted effect of over 55% in size
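Cell growth measured by CellTiter-Glo luminescence after a minimum 48 h, 37 C compound exposure with 20 nM CPT in Tdp1-knockout DT40 cells stably expressing hTDP1, seeded 400/well; qHTS titration format.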
ELG1 DNA repair = inhibitors of ELG1-dependent DNA repair in HEK293T cells | 330,000 tested, 2.3% active | HEK293T ELG1-luciferase reporter, luminescence, 16 h; DNA damage induced by 5-fluorouridine | Potency, µM (doses to about 46.1 µM), for inactives: at the highest dose activity change, negative = inhibition, most hits filed as inhibitors | AID 504467; further: potency means the concentration at half of the fitted maximal effect; nearly all actives have a fitted effect of over 55% in size
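5-Fluorouridine DNA damage + compound/DMSO, 2,000 cells/well, 16 h, 37 °C/5% CO2. ONE-Glo, 30 min RT, luminescence. Readout = decrease in reporter signal.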
Starred values were filed as active, the others as inactive; ? = inconclusive; · = no result shown; ! = a repeat was not active; [ ] = remark or other dose. Hits are enriched below; roughly 19% of the tested compounds scored in any of these assays. Unless noted, the call rests on the fitted dose curve; in most records, active means well fitted curve in the direction sought with a large enough effect; inconclusive means small, poorly fitted or top-dose-only effect, or another doubt; inactive means no such curve, though single readings can be large; an effect the other way counts as inactive or inconclusive. On the % scale 0 is the no-effect control and ±100 the full control effect.

SMILES	IL-1B inflam inh	TDP1 block	TDP1 cell noCPT	Giardia killer	DT40 TDP1 CPT	ELG1 DNA repair
Cn1cnc([N+](=O)[O-])c1C(=O)Nc1cccc([N+](=O)[O-])c1	-0.4	2.5%	1.8%	?	-0.8%	5.0%
COCCCN(C(=O)c1ccco1)c1nc(-c2cc(OC)ccc2OC)cs1	-8.1	2.5%	?	11.9	?	?
CCn1ncc(Br)c1C(=O)Nc1ccccc1C(F)(F)F	-6.6	·	4.3%	2.0	-6.8%	3.6%
O=S(=O)(c1cccs1)N1CCN(c2ccnc3cc(Cl)ccc23)CC1	·	2.5%	23.1µM*	-0.2	13µM*	?
Clc1cccc(C[n+]2cc(-c3ccccc3)n3c2CCC3)c1	-4.0	2.7%	2.59µM*	-11.0	2.91µM*	-8.2%
CCC(CC)C(=O)Nc1c(C(=O)N2CCN(c3ccccc3)CC2)oc2ccccc12	-12.7	5.4%	8.2µM*	20.7	20.6µM*	?
COc1ccccc1-c1cn[nH]c1-c1ccc(OCc2ccccc2)cc1O	-99.4*	·	?	4.7	-0.3%	?
COc1ccc(S(=O)(=O)c2cnc3ccccc3n2)cc1	-57.6*	0.5%	?	-4.8	?	1.4%
COc1cc(OC)cc(-c2c(-c3cccs3)c3cc(-c4ccc(OC)c(OC)c4)ccc3n2C)c1	-16.6	2.3%	?	-17.9	9.2µM*	-11.1%
COc1ccc(-c2nn(-c3ccccc3)cc2CNC[C@H]2O[C@@H](n3cnc4c(N)ncnc43)[C@H](O)[C@@H]2O)cc1	?	0.7%	-15.2%	-1.3	-10.9%	?
Nc1cc(-c2ccncc2)c[nH]c1=O	19.4	0.7%	16.4µM*!	9.0	?	?
CC(=O)OC1CC2C(C)(C)C(O)CC[C@@]2(C)C2CC[C@@]3(C)C(c4ccoc4)OC(=O)C4OC43[C@]12C (some centres undefined)	·	15.2%[56.1 µM]	20.6µM*	·	?	·
N#C/C(=C\c1ccc(N2CCOCC2)o1)C(=O)NCCc1ccccc1	-51.3*	5.9%	?	-7.0	?	-15.7%
CCCCOC(=O)/C=C/c1ccc(OC(=O)OC)c(OC(=O)OC)c1	12.2	0.0%	9.2µM*	10.9	7.31µM*	?
NC(=O)c1c(NC(=O)Cc2ccccc2)sc2c1CCN(Cc1ccccc1)C2	-24.1	·	13µM*	5.1	11.6µM*	2.7%
O=C1c2ccccc2CSc2c(O)cccc21	-63.9*	·	-37.2%	-7.7	?	·
COc1ccc(C(CNC(=O)c2cc3ccccc3o2)N2CCCCC2)cc1 (centres undefined)	?	4.6%	20.6µM*	5.7	?	1.9%
CCCn1c(N)[n+](CC(=O)c2ccco2)c2ccccc21	-58.6*	3.1%	-12.7%	-16.7	-2.2%	-19.2%
CN(C)c1ccc(/C=C/c2ccnc3c(Cl)ccc(Cl)c23)cc1	·	·	10µM*	·	11.2µM*	·
COc1ccccc1NC(=O)c1ccccc1NC(=O)c1ccccc1C(=O)O	-4.7	·	-12.9%	-5.2	3.0%	8.0%
COCCCNC(=O)Cc1c(C)c2cc3c(cc2oc1=O)OC(C)(C)CC3	17.0	·	25.9µM*	-26.8	25.9µM*	-9.5%
CCc1ccc(N(C(=O)c2ccco2)C(C(=O)NC2CCCC2)c2ccncc2)cc1 (centres undefined)	-2.8	-10.8%	?	-18.9	-27.1%	?
COC1C[C@@H](O[C@@H]2C(C)C(=O)OC(C)C(C)[C@H](OC(C)=O)C(C)C(=O)[C@@]3(CO3)CC(C)C(OC3OC(C)CC(N(C)C)[C@H]3OC(C)=O)C2C)OC(C)[C@@H]1OC(C)=O (some centres undefined)	·	7.3%[56.1 µM]	-10.0%	·	4.3%	·
COc1ccc2oc(=O)c(-c3nnc(NCc4ccco4)s3)cc2c1	-27.5	-6.8%	3.66µM*	-24.9	5.8µM*	?
CCOC(=O)c1c(NC(=O)C(C)Sc2cccc[n+]2[O-])sc2c1CCN(Cc1ccccc1)C2 (centres undefined)	-25.5	2.7%	16.4µM*	7.3	?	?
SMILES	IL-1B inflam inh	TDP1 block	TDP1 cell noCPT	Giardia killer	DT40 TDP1 CPT	ELG1 DNA repair
O=C(Cn1c(=O)c2c3c(sc2n(Cc2ccccc2)c1=O)CCCC3)NCCO	-6.7	·	?	-24.7	?	1.6%
COc1ccccc1NS(=O)(=O)c1cc(N/C(=N\S(=O)(=O)c2ccccc2)c2ccc(F)cc2)ccc1Cl	-8.2	-2.7%	·	-24.8	18.4µM*	?
Cc1ccc(S(=O)(=O)N2C[C@@H]3CCCC[C@@H]3[C@@H](C)[C@H]2c2cn(Cc3ccccc3)c3ncccc23)cc1	-0.7	-0.7%[56.1 µM]	?	4.8	11.6µM*	?
O=C(C[C@H]1C[C@H](C(=O)N2CCOCC2)[C@@]2(CCC3CCCC3)c3[nH]c4cc(-c5ccco5)ccc4c3CCN2C1=O)NCCc1ccccn1	-52.0*	5.7%[56.1 µM]	?	21.6	?	?
Cc1cc(C(=O)Cn2nnc3ccccc3c2=O)c(C)n1-c1ccccc1F	-22.0	6.8%	?	-8.5	?	?
O=C([C@@H]1C[C@@H](Sc2nc3ccccc3[nH]2)CN1Cc1ccc(Cl)cc1)N1CCN(c2ccccc2F)CC1	·	·	20.6µM*	·	?	·
CC(C)CCn1c(SCc2c(F)cccc2Cl)nc2ccsc2c1=O	·	-3.4%	7.7%	·	-24.2%	·
CSc1ccc(-c2cccc3nncn23)cc1	-16.9	·	-14.5%	·	0.1%	·
COC(=O)c1sc(NC(=O)CSc2nc3cccnc3n2C)nc1C	14.2	·	-7.7%	-0.7	?	3.9%
O=C(Nc1ccc2c(c1)OCCO2)c1cccc2nc3ccccc3nc12	?	3.8%	14.6µM*	1.8	23.1µM*	?
CCOC(=O)c1sc(N)c(C(=O)Nc2ccccc2OC)c1C	15.0	-5.1%	2.91µM*	1.2	2.91µM*	-19.7%
Cn1c(=O)c2c(nc(CN3CCN(c4ccccc4)CC3)n2Cc2ccccc2F)n(C)c1=O	·	4.2%	·	·	·	-26.3%
COc1ccc(NC(=O)CNc2cccc(C#N)c2)cc1Cl	?	7.1%	-0.1%	-1.3	-7.2%	11.1%
CSCCC(C(=O)OC1CCOC1=O)N1C(=O)c2ccccc2C1=O (centres undefined)	9.4	0.0%	8.3%	-23.8	-0.7%	-7.4%
CC(=O)Nc1sc2c(c1C(N)=O)CCN(Cc1ccccc1)C2	5.9	·	-21.0%	5.9	7.1%	-2.4%
CCOC(=O)c1sc(N/N=C/c2cccc(C)c2)nc1C	-3.6	3.9%	?	-24.4	?	?
COc1ccc(-c2ccc(SCC(=O)N3c4ccccc4CC3C)nn2)cc1OC (centres undefined)	-17.6	5.2%	?	-26.3	?	16.4µM*
